Source: the supplement of paper PMC8728848
This is one part of a sample in which the strongest signals are shown more often than they occur.

Assays:
Experiment in all cases: glycan array binding signal (z-score within array); higher = stronger binding
Conditions in all cases: glycan notation: IUPAC condensed, linker removed
[1] = target: Fuc(a1-2)Gal(b1-3)GlcNAc(b1-2)Man(a1-3)[Fuc(a1-2)Gal(b1-3)GlcNAc(b1-2)Man(a1-6)]Man(b1-4)GlcNAc(b1-4)[Fuc(a1-6)]GlcNAc
Method in brief: (§1)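 Negative Z-scores can be read as non-binding. The Z-score is calculated within each array and then averaged across arrays of one protein sequence at different concentrations or buffers and across linkers. Arrays, 3228 in all, were curated from the Consortium for Functional Glycomics database and kept only where the protein sequence was available.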

[2] = target: Fuc(a1-2)Gal(b1-3)GlcNAc(b1-3)Gal(b1-4)Glc
Method in brief: as §1

[3] = target: Fuc(a1-2)Gal(b1-4)GlcNAc(b1-2)Man(a1-3)[Fuc(a1-2)Gal(b1-4)GlcNAc(b1-2)Man(a1-6)]Man(b1-4)GlcNAc(b1-4)[Fuc(a1-6)]GlcNAc
Method in brief: as §1

[4] = target: Fuc(a1-2)Gal(b1-4)[Fuc(a1-3)]GlcNAc(b1-3)Gal(b1-4)[Fuc(a1-3)]GlcNAc(b1-3)Gal(b1-4)[Fuc(a1-3)]GlcNAc
Method in brief: as §1

[5] = target: Fuc(a1-2)[Gal(a1-3)]Gal(b1-3)GlcNAc(b1-2)Man(a1-3)[Fuc(a1-2)[Gal(a1-3)]Gal(b1-3)GlcNAc(b1-2)Man(a1-6)]Man(b1-4)GlcNAc(b1-4)[Fuc(a1-6)]GlcNAc
Method in brief: as §1

[6] = target: Fuc(a1-2)[Gal(a1-3)]Gal(b1-4)GlcNAc
Method in brief: as §1

[7] = target: Fuc(a1-2)[Gal(a1-3)]Gal(b1-4)GlcNAc(b1-3)[Fuc(a1-2)[Gal(a1-3)]Gal(b1-4)GlcNAc(b1-6)]GalNAc
Method in brief: as §1

[8] = target: Fuc(a1-2)[Gal(a1-3)]Gal(b1-4)GlcNAc(b1-6)GalNAc
Method in brief: as §1

[9] = target: Fuc(a1-2)[GalNAc(a1-3)]Gal(b1-3)GalNAc(b1-3)Gal(a1-4)Gal(b1-4)Glc
Method in brief: as §1

[10] = target: Fuc(a1-2)[GalNAc(a1-3)]Gal(b1-4)GlcNAc(b1-3)GalNAc
Method in brief: as §1

[11] = target: Fuc(a1-3)[Gal(b1-4)]GlcNAc(b1-3)Gal(b1-4)[Fuc(a1-3)]GlcNAc(b1-3)Gal(b1-4)[Fuc(a1-3)]GlcNAc
Method in brief: as §1

[12] = target: Fuc(a1-3)[Gal3S(b1-4)]GlcNAc6S
Method in brief: as §1

Fuc(b1-3)GlcNAc = target: Fuc(b1-3)GlcNAc
Method in brief: as §1

[13] = target: Gal(a1-3)Gal(b1-3)GlcNAc(b1-2)Man
Method in brief: as §1

[14] = target: Gal(a1-3)Gal(b1-3)GlcNAc(b1-2)Man(a1-3)[Gal(a1-3)Gal(b1-3)GlcNAc(b1-2)Man(a1-6)]Man(b1-4)GlcNAc(b1-4)GlcNAc
Method in brief: as §1

Gal(b1-3)GlcNAc(b1-2)Man = target: Gal(b1-3)GlcNAc(b1-2)Man
Method in brief: as §1

[15] = target: Gal(b1-3)GlcNAc(b1-2)[Gal(b1-3)GlcNAc(b1-6)]Man(a1-6)[Gal(b1-3)GlcNAc(b1-2)Man(a1-3)]Man(b1-4)GlcNAc(b1-4)GlcNAc
Method in brief: as §1

[16] = target: Gal(b1-3)GlcNAc(b1-3)Gal(b1-4)[Fuc(a1-3)]GlcNAc
Method in brief: as §1

[17] = target: Gal(b1-3)GlcNAc(b1-3)GalNAc
Method in brief: as §1

Gal(b1-4)GlcNAc(b1-2)Man = target: Gal(b1-4)GlcNAc(b1-2)Man
Method in brief: as §1

[18] = target: Gal(b1-4)GlcNAc(b1-2)Man(a1-3)[Gal(b1-4)GlcNAc(b1-2)Man(a1-6)][GlcNAc(b1-4)]Man(b1-4)GlcNAc(b1-4)[Fuc(a1-6)]GlcNAc
Method in brief: as §1

[19] = target: Gal(b1-4)GlcNAc(b1-2)[Gal(b1-4)GlcNAc(b1-6)]Man(a1-6)[GlcNAc(b1-4)][Gal(b1-4)GlcNAc(b1-2)Man(a1-3)]Man(b1-4)GlcNAc(b1-4)GlcNAc
Method in brief: as §1

[20] = target: Gal(b1-4)GlcNAc(b1-3)Gal(b1-4)Glc
Method in brief: as §1

[21] = target: Gal(b1-4)GlcNAc(b1-3)Gal(b1-4)GlcNAc(b1-2)[Gal(b1-4)GlcNAc(b1-3)Gal(b1-4)GlcNAc(b1-6)]Man(a1-6)[Gal(b1-4)GlcNAc(b1-3)Gal(b1-4)GlcNAc(b1-2)Man(a1-3)]Man(b1-4)GlcNAc(b1-4)GlcNAc
Method in brief: as §1

[22] = target: Gal(b1-4)GlcNAc(b1-3)Gal(b1-4)GlcNAc(b1-3)Gal(b1-4)GlcNAc(b1-2)Man(a1-3)[Gal(b1-4)GlcNAc(b1-3)Gal(b1-4)GlcNAc(b1-3)Gal(b1-4)GlcNAc(b1-2)Man(a1-6)]Man(b1-4)GlcNAc(b1-4)[Fuc(a1-6)]GlcNAc
Method in brief: as §1

[23] = target: Gal(b1-4)GlcNAc(b1-3)Gal(b1-4)GlcNAc(b1-3)Gal(b1-4)GlcNAc(b1-3)Gal(b1-4)GlcNAc(b1-2)[Gal(b1-4)GlcNAc(b1-3)Gal(b1-4)GlcNAc(b1-3)Gal(b1-4)GlcNAc(b1-3)Gal(b1-4)GlcNAc(b1-6)]Man(a1-6)[Gal(b1-4)GlcNAc(b1-3)Gal(b1-4)GlcNAc(b1-3)Gal(b1-4)GlcNAc(b1-3)Gal(b1-4)GlcNAc(b1-2)Man(a1-3)]Man(b1-4)GlcNAc(b1-4)[Fuc(a1-6)]GlcNAc
Method in brief: as §1

[24] = target: Gal(b1-4)GlcNAc(b1-3)Gal(b1-4)GlcNAc(b1-3)Gal(b1-4)GlcNAc(b1-3)Gal(b1-4)GlcNAc(b1-3)Gal(b1-4)GlcNAc(b1-2)Man(a1-3)[Gal(b1-4)GlcNAc(b1-3)Gal(b1-4)GlcNAc(b1-3)Gal(b1-4)GlcNAc(b1-3)Gal(b1-4)GlcNAc(b1-3)Gal(b1-4)GlcNAc(b1-2)Man(a1-6)]Man(b1-4)GlcNAc(b1-4)[Fuc(a1-6)]GlcNAc
Method in brief: as §1

B1: Aap lectin (Staphylococcus epidermidis) (protein)
chain: VNLNYSSPFMSLLSMPADSSSNNTKNTIDIPPTTVKGRDNYDFYGRVDIESNPTDLNATNLTRYNYGQPPGTTTAGAVQFKNQVSFDKDFDFNIRVANNRQSNTTGADGWGFMFSKKDGDDFLKNGGILREKGTPSAAGFRIDTGYYNNDPLDKIQKQAGQGYRGYGTFVKNDSQGNTSKVGSGTPSTDFLNYADNTTNDLDGKFHGQKLNNVNLKYNASNQTFTATYAGKTWTATLSELGLSPTDSYNFLVTSS
[1]
  glycan array binding signal (z-score): 2.87
[2]
  glycan array binding signal (z-score): -0.68
[3]
  glycan array binding signal (z-score): -0.829
[4]
  glycan array binding signal (z-score): -0.534
[5]
  glycan array binding signal (z-score): 3.02
[6]
  glycan array binding signal (z-score): 3.04
[7]
  glycan array binding signal (z-score): 2.98
[8]
  glycan array binding signal (z-score): -0.267
[9]
  glycan array binding signal (z-score): -0.573
[10]
  glycan array binding signal (z-score): 0.8
[11]
  glycan array binding signal (z-score): 0.476
[12]
  glycan array binding signal (z-score): -0.816
Fuc(b1-3)GlcNAc
  glycan array binding signal (z-score): 0.487
[13]
  glycan array binding signal (z-score): 2.18
[14]
  glycan array binding signal (z-score): 2.88
Gal(b1-3)GlcNAc(b1-2)Man
  glycan array binding signal (z-score): 3.17
[15]
  glycan array binding signal (z-score): -0.728
[16]
  glycan array binding signal (z-score): -0.351
[17]
  glycan array binding signal (z-score): 0.183
Gal(b1-4)GlcNAc(b1-2)Man
  glycan array binding signal (z-score): 3
[18]
  glycan array binding signal (z-score): 0.361
[19]
  glycan array binding signal (z-score): -0.475
[20]
  glycan array binding signal (z-score): 0.463
[21]
  glycan array binding signal (z-score): -0.781
[22]
  glycan array binding signal (z-score): 2.92
[23]
  glycan array binding signal (z-score): 0.345
[24]
  glycan array binding signal (z-score): 0.727
